Source: the supplement of paper PMC6555819

What follows are sequences tested on VDR:RXRa (NR concentration 270 nM, RXRa partner concentration 90 nM) (assay: PBM binding z-score (relative to random genomic background probes); higher = stronger binding; sequences stand for … in GC…GCGATTGACAGCGTAGAATGAAGG).
Procedure: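 Protein-binding microarray (Agilent 4x180K custom design, double-stranded 60-nt probes: 5' GC cap, 34-nt variable region, 24-nt constant primer region; full probe sequence given). Purified or IVT nuclear receptor:RXRα heterodimers (3:1 NR:RXRα, mostly 270:90 nM) or homodimers were incubated for 1 h in PBS with 2% milk and no ligand, then detected with Alexa488 antibodies. Fluorescence from o1-orientation probes (~5 replicates averaged) was converted to z-scores against 500 random hg19 background probes. Variable regions are seed direct-repeat (DR0–DR5) sites, all their single-nucleotide variants and half-site ablations.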
GCTGCTAGGTCCGGTTGGTCAGCTAACGGGTACG was tested, and the PBM binding z-score was -0.965.
ACTATTAGTTGAGACGGGGGCAACCGATAGGTTG showed a PBM binding z-score of 2.71.
TCATATAGGTAAATGATAGGTGAAAGTCCGATCT showed a PBM binding z-score of 1.15.
GCTTACGGGTCAAAGGTAATAGCATGAATAGAAT gave a PBM binding z-score of 4.12.
TCTTGTAGATCAATAGAGGTTAAAAAAGTGCGCT gave a PBM binding z-score of 1.94.
In the case of AAAACAGGGTCACTAGGCCAGAGTAGGTACGAAT, the PBM binding z-score is reported as 4.38.
TCTATTAGTTGATTACGGCAACCGAAACAGCGGA was tested, and the PBM binding z-score was 0.738.
For ATCTCGAGGTAAAGATAGTTCAGTGAATGCAAAT, the PBM binding z-score was 1.23.
Work on CCTAGCAGTCCAATCTGGGTCACTCAAGGCTTGA yielded a PBM binding z-score of 0.794.
TCTAGTTGGGCAAAGGTCACACACTCGAAATGCG was tested, and the PBM binding z-score was 4.65.
With CCTAGCAGGCCAATCTGGGTCACACAAGGCTTGA the PBM binding z-score was 1.09.
With TCAAATAGGTAAAAGGTGAAAGTCGGTGTGGTAA the PBM binding z-score was 1.79.
ATCGAAAGATCGTGAGGTGAGTATACAGAAAGGC gave a PBM binding z-score of -0.0654.
ACAGACAGGTGATGTAGGTAACTCAGGCTATCAT showed a PBM binding z-score of -0.00251.
Work on ATACCCAGGTGATCGTGAGGTCGTTGATACTAAC yielded a PBM binding z-score of 2.51.
In the case of TTACCAAGGTGAACGTCGTTGATCCCTCTGTAGA, the PBM binding z-score is reported as 0.322.
TCTTGTAGATCAAGCAGGTAAAGAAAGCCTGAGT gave a PBM binding z-score of 0.212.
In the case of CGAACGAGGGCATGAGGTGATAGCAAATGCCGAT, the PBM binding z-score is reported as 0.93.
Sequence TGAATGAGGTTAAAGTTCAGGGAACGTGGCGTCG has a PBM binding z-score of 4.37.
Work on TCTCGGAGGACACGAAGGTCAGACCTTTCCAGAG yielded a PBM binding z-score of 2.45.
Sequence CAAACTAGGTCAAGGTCAAACTCGGTTTGTGCCA has a PBM binding z-score of 5.49.
Work on ATACCAAGGTGATCGTGAGGTCGTTAATACTAAC yielded a PBM binding z-score of 3.1.
In the case of ATCTCTAGGCAAAAGTTCAGTGAATCCCGAGGAT, the PBM binding z-score is reported as 0.715.
With ACAGACAGGTGATGATGGTAACTCAGGCTATCAT the PBM binding z-score was -0.153.
With ACTGGCAGGCCAAGTTTGGGTCACTCAAACAAAG the PBM binding z-score was 0.456.
For CTACCAAGGTGAACAAGGTCGCTGATTACTATTC, the PBM binding z-score was 5.5.
GCTTTTAGATCAAGGTTAAGAAAGACTAAGCTAA showed a PBM binding z-score of 0.374.
With ACTGGTTGGTCAGCTGAGGTCACACACAATTCGG the PBM binding z-score was 4.57.
CTAACTAGGTCATTGACAGGACAGTGAATAGTAA showed a PBM binding z-score of 2.2.
With CAAACTAGGTCGAAGGTCAAAGTCGAGCCAACCA the PBM binding z-score was 4.45.
CCTACTGGGCCATTCAGAGGCCATTGATCATATG gave a PBM binding z-score of -0.232.
ATCTCTAGGTAAAGATAGTTCAGAGAATGCAAAT was tested, and the PBM binding z-score was 0.478.
For ACCATTAGTTGAGACGAGGGCAACCGATAGGTTG, the PBM binding z-score was 0.755.
ATCTCTACGTAAAAGTTCAGTGAATCCCGAGGAT showed a PBM binding z-score of 1.1.
TAGCCTAGGGCATGCGGGCCAGTATAGTGTCGGC showed a PBM binding z-score of -0.814.
Sequence CGTCAAAGTTCCACTAAGGTAACGTAAAGCACGC has a PBM binding z-score of 0.211.
Work on ACTAGCAGGCGAAGGGTCACTCAAGATTAGTCCG yielded a PBM binding z-score of 2.23.
With AGAACGAGGGCAATGAGTTGAGAGCACGGGTGGC the PBM binding z-score was 4.33.
With TCTAGTAGTTGAAGGGCAACCGACGAGTCCGTTT the PBM binding z-score was 0.266.
In the case of CCTCGGAGGACAACAGGTGGTCAGAGCTGCCAGA, the PBM binding z-score is reported as -0.645.
